Data as given in PubChem BioAssay (NCATS).
Records with an inconclusive call do not appear. Where a call stands in place of a potency, no number is given. Activity calls are given as the source filed them. Calls follow the shape of the dose curve; as a rule, active = well fitted curve in the direction sought with a large enough effect; inconclusive = small, poorly fitted or top-dose-only effect, or another doubt; inactive = no such curve, though single readings can be large; an effect the other way counts as inactive or inconclusive.

What follows are compounds tested on CRL-7250 (assay: qHTS assay to identify novel small-molecules to repurpose for Merkel cell carcinoma treatment (AID 1296009; also: nearly all actives have a fitted effect of over 60% in size)). Settings: MCC and control cell lines, CellTiter-Glo viability, 72 h; series mostly up to 92 µM.
How it was run: (§1)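 CellTiter-Glo luminescence after 72 hr compound exposure at 37 degree celsius gave cell viability. Libraries NPC and MIPE were run as 8- and 11-point dose responses; RLUs normalized to DMSO (negative) and no-cell (cytotoxicity) controls.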

Row | Structure (SMILES) | Potency
1 | C/C=C(/C)C1C=CC2CC(C)CC(C)C2C1/C(O)=C1\C(=O)NC(CC(C)(O)C(=O)O)C1=O (stereo not drawn) | inactive
2 | CS[C@]1(CO)C(=O)N2[C@H]3C(=CC=C[C@@H]3O)C[C@@]2(SC)C(=O)N1C | inactive
3 | COc1ccc2c3c4n(c2c1)[C@@H](C=C(C)C)OOC(C)(C)C[C@@H]4N1C(=O)[C@@H]2CCCN2C(=O)[C@]1(O)[C@H]3OCC=C(C)C | inactive
4 | CC1=CC2/C=C(\C)CCCC(O)/C=C/C(=O)OC23C(=O)NC(CC(C)C)C3C1C (stereo not drawn) | inactive
5 | N#CC(O[C@@H]1O[C@H](CO)[C@@H](O)[C@H](O)[C@H]1O)c1ccccc1 (stereo partly drawn) | inactive
6 | CC(=O)O[C@@H]1[C@H]2CC[C@H]3[C@@](C)(O)[C@@H]4C[C@H](O)C(C)(C)[C@@]4(O)[C@H](O)C[C@@]13C[C@@]2(C)O | inactive
7 | CN1C2CCC1CC(OC(=O)N1Cc3ccccc3NC1=O)C2 (stereo not drawn) | inactive
8 | C[C@]12CCC(=O)C=C1CC[C@@H]1[C@@H]2[C@@H](O)C[C@]2(C)C(=O)CC[C@@H]12 | inactive
9 | CN1C(=O)CN=C(c2ccccc2Cl)c2cc(Cl)ccc21 | inactive

Each compound was assayed on HACAT in the same assay as above. Settings: MCC and control cell lines, CellTiter-Glo viability, 72 h; at 44.8 µM (top of the series) unless noted.
How it was run: as §1

Row | Structure (SMILES) | outcome
10 | CC(=O)O[C@H]1CC[C@H]2[C@@H]3CC[C@H]4CC(=O)C=C(C)[C@]4(C)[C@H]3CC[C@]12C | inactive
11 | COCC(C(=O)OC1CC2CCC(C1)N2C)c1ccccc1 (stereo not drawn) | inactive
12 | CC[C@H]1C2CC3[C@@H]4N(C)c5ccccc5[C@]45C[C@@H]([C@H]2[C@H]5O)N3[C@H]1O | inactive
13 | Cc1c(N2C(=O)[C@@H]3[C@H](O)CCN3C2=O)ccc(C#N)c1Cl | inactive
14 | COC(=O)[C@]12CCCC(C)(C)C1CCc1cc(C(C)C)c(O)c(O)c12 (stereo partly drawn) | inactive
15 | C=CC/C=C\C/C=C\CCCCCCCc1cc(O)cc(O)c1 | inactive
16 | COC(=O)CC1CC2(C(=O)c3c(O)cccc3C2(O)C(=O)OC)C(C)O1 (stereo not drawn) | inactive
17 | CC1CCCC(O)CC(=O)Cc2cc(O)cc(O)c2C(=O)O1 (stereo not drawn) | inactive
18 | C1=C(c2cnc[nH]2)c2ccsc2CC1 | inactive
19 | CC1=CC2(O)/C=C/C(C)(O)C(O)C(O)/C=C/C(=O)OC23C(=O)NC(CC(C)C)C3C1C (stereo not drawn) | inactive [at 17.4 µM]
20 | C/C=C1/CN2CC[C@]34C(=Nc5ccc(OC)cc53)C2C[C@@H]1C4(CO)C(=O)OC (stereo partly drawn) | inactive
21 | Cc1cccc(NC(=O)N[C@H]2CN(C)c3ccccc3C(c3ccccc3)=N2)c1 | inactive
22 | Oc1ccc2c3c1O[C@H]1c4[nH]c5c(N=C=S)cccc5c4C[C@@]4(O)[C@@H](C2)N(CC2CC2)CC[C@]314 | inactive
23 | CCC(C)(O)C1(C(=O)O)COC(=O)C1 (stereo not drawn) | inactive [at 92 µM]
24 | O=C1N[C@@H](Cc2ccccc2)CN2CCCC[C@@H]12 | inactive

These compounds were tested on C33A (assay: Primary qHTS to identify gynecologic anti-cancer compounds using libraries of approved drugs and bioactive compounds (AID 1345084; also: nearly all actives have a fitted effect of over 55% in size; also: potency is read from the fitted curve at half-maximal effect)). Settings: Gynecologic cancer cell panel viability, ATPlite luminescence, 48 h; series mostly up to 57.5 µM.
How it was run: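 In this quantitative HTS, cell killing is estimated from loss of ATP-dependent luciferase light. Cells see five compound concentrations over a 48 h exposure.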

Row | Structure (SMILES) | Potency
25 | C/C=C(/C)C1C=CC2CC(C)CC(C)C2C1/C(O)=C1\C(=O)NC(CC(C)(O)C(=O)O)C1=O (stereo not drawn) | inactive
26 | CS[C@]1(CO)C(=O)N2[C@H]3C(=CC=C[C@@H]3O)C[C@@]2(SC)C(=O)N1C | inactive
27 | COc1ccc2c3c4n(c2c1)[C@@H](C=C(C)C)OOC(C)(C)C[C@@H]4N1C(=O)[C@@H]2CCCN2C(=O)[C@]1(O)[C@H]3OCC=C(C)C | inactive
28 | CC1=CC2/C=C(\C)CCCC(O)/C=C/C(=O)OC23C(=O)NC(CC(C)C)C3C1C (stereo not drawn) | inactive
29 | C=CC(C)(C)c1[nH]c2c(CC=C(C)C)cc(CC=C(C)C)cc2c1C[C@@H]1NC(=O)[C@H](C)NC1=O | inactive
30 | COc1cc(O)c2c(c1)/C=C/C[C@@H](O)[C@@H](O)C(=O)CCC[C@H](C)OC2=O | inactive
31 | CC(=O)O[C@H]1CC[C@H]2[C@@H]3CC[C@H]4CC(=O)C=C(C)[C@]4(C)[C@H]3CC[C@]12C | inactive
32 | COc1cc(N2CCN(C)CC2)ccc1N | inactive
33 | COCC(C(=O)OC1CC2CCC(C1)N2C)c1ccccc1 (stereo not drawn) | inactive
34 | N#CC(O[C@@H]1O[C@H](CO)[C@@H](O)[C@H](O)[C@H]1O)c1ccccc1 (stereo partly drawn) | inactive
35 | CC[C@H]1C2CC3[C@@H]4N(C)c5ccccc5[C@]45C[C@@H]([C@H]2[C@H]5O)N3[C@H]1O | inactive
36 | NC(=O)c1ncn2c1CN=C(c1ccccc1Br)c1cc(F)ccc1-2 | inactive
37 | Cc1c(N2C(=O)[C@@H]3[C@H](O)CCN3C2=O)ccc(C#N)c1Cl | inactive
38 | CC(=O)O[C@@H]1[C@H]2CC[C@H]3[C@@](C)(O)[C@@H]4C[C@H](O)C(C)(C)[C@@]4(O)[C@H](O)C[C@@]13C[C@@]2(C)O | inactive
39 | CC(=O)N1N=C(c2ccc(N)cc2)c2cc3c(cc2C[C@H]1C)OCO3 | inactive
40 | COC(=O)[C@]12CCCC(C)(C)C1CCc1cc(C(C)C)c(O)c(O)c12 (stereo partly drawn) | inactive
41 | COc1ccc(CN(C(=O)[C@@H](N)Cc2c(C)cc(C(N)=O)cc2C)[C@@H](C)c2ncc(-c3ccccc3)[nH]2)cc1C(=O)O | inactive
42 | C=CC/C=C\C/C=C\CCCCCCCc1cc(O)cc(O)c1 | inactive
43 | CN1C2CCC1CC(OC(=O)N1Cc3ccccc3NC1=O)C2 (stereo not drawn) | inactive
44 | COC(=O)CC1CC2(C(=O)c3c(O)cccc3C2(O)C(=O)OC)C(C)O1 (stereo not drawn) | inactive

Row | Structure (SMILES) | Potency
45 | c1cncc(OC[C@@H]2CCN2)c1 | inactive
46 | Cc1c(Cl)c(OCC(=O)N2CCN(C)CC2)nc2sc(C(=O)NC3CC3)c(N)c12 | inactive
47 | CN1CCc2cc3c(cc2C1C1OC(=O)c2c1ccc1c2OCO1)OCO3 (stereo not drawn) | inactive
48 | C#CCO[C@H]1CN2CCC1CC2 | inactive
49 | CC1CCCC(O)CC(=O)Cc2cc(O)cc(O)c2C(=O)O1 (stereo not drawn) | inactive
50 | COc1ccsc1CNCC[C@@]1(c2ccccn2)CCOC2(CCCC2)C1 | inactive
51 | C1=C(c2cnc[nH]2)c2ccsc2CC1 | inactive
52 | CC1=CC2(O)/C=C/C(C)(O)C(O)C(O)/C=C/C(=O)OC23C(=O)NC(CC(C)C)C3C1C (stereo not drawn) | inactive
53 | C/C=C1/CN2CC[C@]34C(=Nc5ccc(OC)cc53)C2C[C@@H]1C4(CO)C(=O)OC (stereo partly drawn) | inactive
54 | Cc1cccc(NC(=O)N[C@H]2CN(C)c3ccccc3C(c3ccccc3)=N2)c1 | inactive
55 | Oc1ccc2c3c1O[C@H]1c4[nH]c5c(N=C=S)cccc5c4C[C@@]4(O)[C@@H](C2)N(CC2CC2)CC[C@]314 | inactive
56 | CO[C@@H]1[C@H](O)[C@@H](O[C@@H]2C[C@H]3CC[C@@H]4C(CC[C@]5(C)[C@@H](C6=CC(=O)OC6)CC[C@]45O)[C@@]3(C)[C@H](O)C2)O[C@H](C)[C@@H]1O (stereo partly drawn) | 199 nM (active)
57 | C[C@@H]1CCC/C=C/[C@H]2C[C@@H](O)C[C@@H]2[C@@H](O)/C=C/C(=O)O1 | 891 nM (active)
58 | C[C@]12CCC(=O)C=C1CC[C@@H]1[C@@H]2[C@@H](O)C[C@]2(C)C(=O)CC[C@@H]12 | inactive
59 | CCC(C)(O)C1(C(=O)O)COC(=O)C1 (stereo not drawn) | inactive
60 | COC(=O)C1=COC(C)C2CN3CCC4(C(=O)Nc5ccccc54)C3CC12 (stereo not drawn) | inactive
61 | CC1(C)C(=O)N(c2ccc(C#N)c(C(F)(F)F)c2)C(=O)N1CCCCO | inactive
62 | O=C1N[C@@H](Cc2ccccc2)CN2CCCC[C@@H]12 | inactive
63 | CN1C(=O)CN=C(c2ccccc2Cl)c2cc(Cl)ccc21 | inactive
